# From PubChem BioAssay
# Legend:
# [1] = tested on: Human papillomavirus type 1a protein E7 (residues 44-93); assay: HPV1a E7 fragment binders on microarrays, primary screen, biochemical, small-molecule microarray, residues 44-93, 635 nm fluorescence (AID 1108); conditions: small-molecule microarray binding, fluorescence 635 nm; higher = more signal;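 note: E7 fragment applied at 1 µg/mL in TBST for 1 h at 4 C; score combines spot fluorescence with its signal to noise ratio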
# [2] = modulators of HCV replicon luciferase signal, primary screen, HCV replication inhibitor project, Huh7 cells, luciferase reporter (AID 1109); conditions: 48 h, higher = more signal;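 note: huh7 hepatoma cells harbouring a luciferase neomycin HCV replicon reporter; luciferase luminescence as measure of HCV replicon replication; test concentration not given here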
# [3] = biological target: Left-right determination factor 2 (Homo sapiens) (UniProt O00292); assay: LEFTY2 binders on small-molecule microarrays, primary screen, biochemical, small-molecule microarray, 635 nm fluorescence scan (AID 1110); conditions: LEFTY2 binding, higher = more signal
# [4] = biological target: Calmodulin-1 (Homo sapiens) (UniProt P0DP23); assay: CALM1 binders on microarrays, EGTA buffer, profiling panel, biochemical, small-molecule microarray, Cy5-labelled CALM1 (AID 1111); conditions: Cy5-CALM1 binding fluorescence, higher = more signal;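 note: labelled calmodulin applied in Tris saline Tween buffer holding calcium plus EGTA and DTT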
# [5] = biological target: Calmodulin-1 (Homo sapiens) (UniProt P0DP23); assay: calcium-bound CALM1 binders on microarrays, profiling panel, artefact control for SMM control-protein annotation, biochemical, small-molecule microarray, Cy5-labelled CALM1, plus calcium (AID 1112); conditions: Cy5-CALM1 binding fluorescence, higher = more signal;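 note: score merges spot fluorescence with signal to noise from triplicate slides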
# [6] = small-molecule microarray binders of probe aWnt5a, primary screen, biochemical, biotinylated probe, 635/667 nm fluorescence (AID 1113); conditions: higher = more signal;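 note: score merges 667 nm fluorescence intensity with signal-to-noise per printed feature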
# [7] = small-molecule microarray binders of probe aShh, primary screen, biochemical, biotinylated probe, 635/667 nm fluorescence (AID 1114); conditions: higher = more signal;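 note: probe is biotin-labelled aShh protein from a stem cell growth factor screen; measures binding of labelled protein to compounds printed on the slide; score merges feature fluorescence at 667 nm with signal-to-noise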
# [8] = small-molecule microarray binders of probe aNog, primary screen, biochemical, biotinylated probe, 635/667 nm fluorescence (AID 1115); conditions: higher = more signal;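 note: probe is biotinylated aNog protein used at 0.15 µg/mL for 1 h at 4 C; z-score combines 667 nm fluorescence of each spot with its signal to noise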
# [9] = biological target: Torsin-1A-interacting protein 1 (Homo sapiens) (UniProt Q5JTV8); assay: LAP1 binders from COS7 cell lysate, primary screen, small-molecule microarray, 635/667 nm fluorescence (AID 1116); conditions: COS7-hLAP1 lysate binding, 635 nm fluorescence, higher = more signal
# [10] = biological target: Alpha-bungarotoxin (Bungarus multicinctus) (UniProt P60615); assay: alpha-bungarotoxin binders on microarray, profiling panel, artefact control for SMM control protein annotation, biochemical, small-molecule microarray, Alexa647 label, 635/667 nm fluorescence (AID 1117); conditions: alpha-BTX-A647 binding fluorescence, higher = more signal
# Sequence of Alpha-bungarotoxin (Bungarus multicinctus) (P60615 whole entry, looked up): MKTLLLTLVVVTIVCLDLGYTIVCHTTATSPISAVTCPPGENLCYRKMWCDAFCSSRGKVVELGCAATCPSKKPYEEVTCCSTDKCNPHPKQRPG
# Sequence of Torsin-1A-interacting protein 1 (Homo sapiens) (Q5JTV8 whole entry, looked up): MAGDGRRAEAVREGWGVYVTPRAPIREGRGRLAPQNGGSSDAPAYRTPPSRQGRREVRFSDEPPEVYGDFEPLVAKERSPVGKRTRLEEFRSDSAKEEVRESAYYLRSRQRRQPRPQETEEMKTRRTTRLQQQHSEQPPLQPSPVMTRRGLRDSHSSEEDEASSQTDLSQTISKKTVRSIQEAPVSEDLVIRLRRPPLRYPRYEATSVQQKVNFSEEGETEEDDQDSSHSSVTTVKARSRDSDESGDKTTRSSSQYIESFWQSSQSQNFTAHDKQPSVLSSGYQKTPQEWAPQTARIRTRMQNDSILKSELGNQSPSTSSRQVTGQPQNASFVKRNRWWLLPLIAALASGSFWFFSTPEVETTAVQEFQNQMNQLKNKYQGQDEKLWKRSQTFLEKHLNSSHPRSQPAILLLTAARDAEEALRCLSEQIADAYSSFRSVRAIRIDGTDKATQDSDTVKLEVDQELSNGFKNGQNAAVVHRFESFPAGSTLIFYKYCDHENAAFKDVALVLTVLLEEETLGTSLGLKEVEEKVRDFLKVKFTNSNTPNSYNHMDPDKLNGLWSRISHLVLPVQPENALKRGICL
# Sequence of Left-right determination factor 2 (Homo sapiens) (O00292 whole entry, looked up): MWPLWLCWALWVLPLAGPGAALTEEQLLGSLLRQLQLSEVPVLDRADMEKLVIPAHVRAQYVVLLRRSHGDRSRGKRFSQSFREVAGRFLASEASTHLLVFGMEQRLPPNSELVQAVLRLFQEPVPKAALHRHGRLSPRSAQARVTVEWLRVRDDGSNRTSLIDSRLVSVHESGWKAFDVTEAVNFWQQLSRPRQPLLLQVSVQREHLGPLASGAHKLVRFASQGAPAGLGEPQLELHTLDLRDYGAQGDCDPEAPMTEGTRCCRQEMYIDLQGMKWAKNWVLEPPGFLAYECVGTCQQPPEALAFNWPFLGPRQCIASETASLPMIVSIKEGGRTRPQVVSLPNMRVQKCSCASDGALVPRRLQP
SMILES,composite z-score [1],z-score [2],composite z-score [3],composite z-score [4],composite z-score [5],composite z-score [6],composite z-score [7],composite z-score [8],composite z-score [9],composite z-score [10]
C=C(COC)/C(=C/C[C@@H](OC(=O)c1ccncc1)c1ccc(CO)o1)c1cnc2ccccc2c1,1.42,-0.632,1.03,0.274,-0.851,0.0037,0.365,0.557,1.83,2.65
COCCCNC(=O)[C@]1(CCC(=O)OC(C)(C)C)N=C(c2ccc(OCCCO)cc2)O[C@@H]1c1ccccc1,1.49,-0.151,-0.737,1.59,1,-0.0203,-0.0248,-0.0076,1.49,1.6
CC=CC(O)C1C=CC2C(=O)N(c3ccccc3)C(=O)C2N1Nc1ccc([N+](=O)[O-])cc1 (stereo not given),1.21,0.0112,0.382,-0.107,-0.654,-0.0685,0.0469,-0.124,0.643,0.529
O=C(O)[C@]1(Cc2ccccc2)N=C(c2ccc(OCCCO)cc2)O[C@@H]1c1ccccc1,-0.218,0.398,-0.539,-0.201,0.206,-0.128,0.0893,0.306,-0.499,-0.905
COC(=O)[C@@]1(Cc2ccc(F)cc2)[C@H]2c3cc(C(=O)N4CCCC4)n(CCc4c[nH]c5ccc(OC)cc45)c3C[C@H]2CN1C(=O)c1ccccc1,1.4,-2.22,0.474,1.92,0.878,1.19,1.17,2.98,0.781,1.23
CC(C)OC(=O)CC(=O)CC(O)c1cccc(C#N)c1 (stereo not given),1.32,-0.664,-0.0472,0.552,0.252,-0.0944,-0.16,-0.0956,1.39,0.684
O=C1OCC=C[C@H]2OC34C=CCN(Cn5nnc6ccccc65)C(=O)[C@H]3N(CCCCCCO)C(=O)[C@@H]4[C@@H]12 (stereo not given in full),-0.0554,-0.113,-1.14,-0.129,-0.004,-0.152,-0.16,0.162,3.14,-0.608
CC(C)c1ccc(NN2C(C(O)c3ccco3)C=CC3C(=O)N(c4ccccc4)C(=O)C32)cc1 (stereo not given),0.729,3.21,0.183,2.07,0.941,0.0629,0.279,1.47,0.93,2.69
COC(=O)[C@@]1(Cc2ccc(OC)cc2)[C@H]2c3cc(C(=O)N(C)C)n(CCc4c[nH]c5ccc(O)cc45)c3C[C@H]2CN1C(=O)c1ccccc1,1.06,-0.0903,-0.217,1.83,1.25,-0.0196,0.488,2.27,1.3,1.28
C[C@H]1C2=C3C(CC[C@H]4C(OCc5ccc(F)cc5C(F)(F)F)OC[C@](C)([C@@H]34)N(C(=O)OC(C)(C)C)C2)C(CO)C1CO (stereo not given in full),1.34,-2.81,-0.593,2.4,0.861,0.114,0.255,-0.697,0.222,0.671
C=CCOC(=O)[C@@H]1[C@H]2C(=O)O[C@H](c3ccccc3)[C@H](c3ccccc3)N2[C@H](c2ccc(OCCOC(=O)[C@H]3C[C@H]4C(=O)N[C@@H](CCCC[N+](C)(C)C)C(=O)N4[C@H]3c3ccc(O)cc3)cc2)[C@@]12C(=O)Nc1ccc(I)cc12,0.505,-0.908,1.05,1.64,-0.116,0.0101,0.147,-0.0927,1.49,1.89
CC(C)(C)OC(=O)CC[C@@]1(C(=O)O)N=C(c2ccc(OCCCO)cc2)O[C@@H]1c1ccccc1,1.16,0.344,-0.499,0.357,0.145,0.0799,0.0611,0.955,0.117,1.54
CC(=O)n1cc(C(O)C2C=CC3C(=O)N(c4ccccc4)C(=O)C3N2Nc2ccccc2)c2ccccc21 (stereo not given),-0.175,-1.95,-0.183,0.735,0.671,0.13,1.21,0.974,1.09,1.41
CC(C)NC(=O)[C@@]1(C)c2ccccc2C(=O)N(C(C)C)[C@H]1c1ccc(CO)cc1,-0.609,-0.593,-3.05,-0.614,-0.0732,-0.296,-0.154,-0.435,-1.97,-0.43
CCCCN1CC=CC23O[C@@H]4C=CCOC(=O)[C@@H]4[C@H]2C(=O)N(CCCO)[C@@H]3C1=O (stereo not given in full),0.409,-0.352,-0.997,-0.125,0.423,-0.202,-0.138,-0.168,-0.363,-1.34
COc1ccc(NN2C(C(O)c3ccccn3)C=CC3C(=O)N(C4CCCCC4)C(=O)C32)cc1 (stereo not given),1.41,-0.602,-0.188,1.58,0.37,0.0391,0.0875,1.17,0.766,0.887
CN1C(=O)C2C=CC(C(O)c3c(F)cccc3Cl)N(Nc3ccccc3)C2C1=O (stereo not given),1.19,-0.659,-0.445,1.45,0.496,-0.0276,0.432,0.707,0.0127,0.904

SMILES,composite z-score [1],z-score [2],composite z-score [3],composite z-score [4],composite z-score [5],composite z-score [6],composite z-score [7],composite z-score [8],composite z-score [9],composite z-score [10]
CCOC(=O)C1=CC[C@@H](c2ccccc2)N(S(=O)(=O)c2ccc(C)cc2)C1,0.493,-2.23,-0.0161,-0.11,-0.374,-0.0459,0.485,0.005,0.127,0.329
COc1ccc([Si](C)(C)[C@H]2[C@H](CCn3cc([C@H](O)c4ccccc4)nn3)O[C@@]3(C(=O)N(Cc4ccc(N5CCOC5=O)cc4)c4ccccc43)[C@@H]2C)cc1,-0.873,-2.21,-0.849,0.287,0.481,-0.176,-0.138,-0.1,-0.833,-0.374
COc1ccc([Si](C)(C)[C@H]2[C@H](CCn3cc([C@H](O)c4ccccc4)nn3)O[C@@]3(C(=O)N(Cc4cccc(N5C(=O)c6cccc7cccc5c67)c4)c4ccccc43)[C@@H]2C)cc1,-0.56,-2.67,-0.823,0.419,1.13,-0.175,-0.2,0.206,-0.0061,-1.02
COc1cc2c(cc1OC)CN(C(=O)[C@@H]1[C@H]3C(=O)O[C@H](c4ccccc4)[C@H](c4ccccc4)N3[C@H](c3ccccc3OCCO)[C@@]13C(=O)Nc1ccc(C#CC4(O)CCCCCC4)cc13)CC2,1.35,-2.18,0.246,0.545,0.222,-0.0685,0.0048,0.151,1.34,1.56
Cc1c(NC(=O)/C(C#N)=C/C=C/c2ccc(N(C)C)cc2)c(=O)n(-c2ccccc2)n1C,0.55,-0.754,0.431,0.824,-0.224,0.19,0.173,0.432,1.69,1.04
O=C1NC(=O)C2C1C=CC(C(O)c1cc(C(F)(F)F)cc(C(F)(F)F)c1)N2Nc1ccc(Cl)cc1Cl (stereo not given),-0.158,-0.99,-0.256,1.91,1.29,-0.0405,0.431,0.676,1.86,0.526
COC(=O)[C@@]1(Cc2ccc(OC)cc2)[C@H]2c3cc(C(=O)N4CCCC4)n(CCc4cc5ccccc5[nH]4)c3C[C@H]2CN1C(=O)c1ccccc1,1.41,-1.85,-0.239,2.44,0.913,0.239,-0.19,2.21,2.4,1.21
CN(C)CCCN1C(=O)[C@@]2(c3ccc([N+](=O)[O-])cc3)CC(=O)N(CC34CC5CC(CC(C5)C3)C4)[C@@H]2c2ccc(CO)cc21,0.869,-1.49,-0.741,-0.301,-0.828,-0.152,0.111,-0.302,-0.301,-0.0251
CCOC(=O)C[C@H]1[C@H](OC(=O)c2ccc(C(=O)c3ccccc3)cc2)[C@@H](NC(=O)c2ccc3ccccc3c2)c2cc(OCCCO)ccc2N1C(=O)c1ccccc1,0.974,-0.617,0.317,0.988,0.602,-0.0346,0.0684,0.612,0.602,1.04
CN(C)CCCNC(=O)[C@@]1(C)c2ccccc2C(=O)N(Cc2cc(C(F)(F)F)cc(C(F)(F)F)c2)[C@H]1c1ccc(CO)cc1,-0.488,-1.85,-1.31,0.139,0.0751,-0.118,-0.134,-0.484,-0.54,-0.779
Cc1ccc(C(C)CC(O)C2C=CC3C(=O)N(c4ccccc4)C(=O)C3N2Nc2ccc(C(C)C)cc2)o1 (stereo not given),1.33,1.02,-0.0337,2.35,1.01,0.14,-0.043,0.0485,0.801,1.64
O=C1OCCC=C[C@H]2OC34C=CCN(c5ccc(Cl)cc5)C(=O)[C@H]3N(CCCCCO)C(=O)[C@@H]4C12 (stereo not given in full),-0.357,0.312,-0.639,-0.262,-0.137,-0.0512,-0.0769,0.496,0.681,-0.702
C[C@]1(C(=O)NCCN2CCOCC2)c2ccccc2C(=O)N(Cc2ccc(OC(F)(F)F)cc2)[C@H]1c1ccc(CO)cc1,1.44,-0.705,-1.24,0.084,-0.0325,-0.252,-0.503,-0.313,0.836,0.396
C=CCOC(=O)[C@H]1[C@@H]2C(=O)O[C@@H](c3ccccc3)[C@@H](c3ccccc3)N2[C@@H](c2ccc(OCCOC(=O)[C@H]3C[C@H]4C(=O)N[C@@H](Cc5ccccc5)C(=O)N4[C@H]3c3ccc(O)cc3)cc2)[C@]12C(=O)Nc1ccc(I)cc12,1.39,-1.41,0.537,0.43,0.0144,0.0169,-0.333,-0.174,0.791,0.897
C=CCOC(=O)[C@H]1[C@@H]2C(=O)O[C@@H](c3ccccc3)[C@@H](c3ccccc3)N2[C@@H](c2ccc(OCCOC(=O)[C@H]3C[C@H]4C(=O)N[C@@H](CCCC[N+](C)(C)C)C(=O)N4[C@H]3c3cccc(OCCO)c3)cc2)[C@]12C(=O)Nc1ccc(I)cc12,0.62,-1.38,0.73,0.727,0.119,-0.0721,-0.138,0.0051,0.62,0.113
CCOC(=O)C[C@H]1[C@H](OC(=O)c2ccc(-c3ccccc3)cc2)[C@@H](NC(=O)C2CCCCC2)c2cc(OCCCO)ccc2N1C(=O)c1ccccc1,0.959,-1.84,0.365,0.413,-0.0071,-0.0822,-0.123,-0.232,-0.241,0.0785
